Results on 14 molecules are retold here after PubChem BioAssay (NCI).

The structures appear in SMILES notation. About 83,000 compounds went through this panel and 20% of them were active in at least one assay; those are over-represented in the sample as a whole.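 For each line, cells grew in 96-well plates with the test compound present at a single concentration for 48 hours.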 Active and inactive are the calls of the source. How the source made its calls: active means growth percent below 10; inactive means the rest.

The assay concerns HL-60(TB) leukemia. Briefly: NCI-60 one-dose screen, 48 h (100 = growth as untreated, 0 = no growth, -100 = all killed). The settings on record: 10 µM unless noted.
Take `COc1cccc(-c2nn(-c3ccccc3)cc2-c2ccnc(NCCNC(=O)Nc3ccccc3)c2)c1`: the growth was 19.9% (inactive). For the molecule `COC(=O)[C@]12CC[C@@H](C)[C@H](C)[C@@H]1C1=CC[C@@H]3[C@@]4(C)C[C@@H](O)OC[C@](C)(C=O)C4C(=O)C[C@@]3(C)[C@]1(C)CC2` (some centres undefined), the growth was -13.3% (active). Regarding `CC1(C)OB(O)c2cc(-c3nc4ccc5[nH]ncc5c4c4c3CCCC4)ccc21`, the growth is 90.7% (inactive). In the case of `COC1=C(OC)C(=O)C=CC1=O`, the growth was 60.8% (inactive). `CCn1cc(CNc2ccc(C(=O)Nc3cc4cc(OC)c(OC)cc4c(C)n3)cc2)cn1`: the growth was 32.8% (inactive). As for `CCOC(=O)c1[nH]c(-c2ccc(Cl)cc2)cc1-c1cccnc1`, the growth was -20.7% (active). Consider `CC1=C(N2CCOCC2)C(N2CCOCC2)=C(C)C(=O)C1=O`, for which the growth was 97.3% (inactive). Consider `O=C1/C=C/[C@@H](O)[C@@H]2C[C@@H](O)C[C@H]2/C=C/CCC[C@H](CCc2ccc(C(F)(F)F)cc2)O1`, for which the growth is -10.1% (active). Turning to `Nc1nc(Nc2ccc(Cl)cc2)nn1S(=O)(=O)c1ccc(-c2ccc(F)cc2)cc1`, the growth was 110% (inactive). For the molecule `O=c1oc2c(C(F)(F)F)cccc2cc1-c1csc(Nc2ccc(OCCF)cc2)n1`, the growth was -1.08% (active). For `O=C(Nc1ccccc1)NS(=O)(=O)c1c[nH]c(=S)[nH]c1=O` the value was 77.8% (inactive). For `CC(C)CCOC(=O)c1ccccc1` the value was 101% (inactive). For `CC/C(=N\N=C(/CC)c1ccc(Br)cc1)c1ccc(Br)cc1`, the growth was 124% (inactive). Regarding `CC(/C=N/N1C(=O)c2ccccc2C1=O)c1ccccc1` (centres undefined), the growth is 108% (inactive).
